Potency and affinity values are given separately. Inconclusive results are not listed. Active and inactive are the calls of the source.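 The calls were made as follows: active = in every test run, a fitted half-maximal concentration for signal decrease at or below twice the highest tested concentration; inconclusive = runs disagree, flat 30 to 70% decrease, or poor fit; inactive = the rest.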
Experiment: miR-122 activators in hepatoma reporter cells, dose response, cell-based, Huh7 psiCHECK-miR122, Renilla luciferase, cherry-picked (AID 651956);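 also: Renilla luciferase from a miR-122 sensor reporter so lower signal means miR-122 activation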
Settings: 48 h; series mostly up to 35 µM

outcome, inactive:
CN(C)CCCNC(=O)C[C@H]1CC[C@H]2[C@H](COc3ccc(NS(C)(=O)=O)cc3C(=O)N2C)O1
COC(=O)C[C@@H]1CC[C@H]2[C@@H](COc3ccc(NC(=O)c4ccc(C(F)(F)F)cc4)cc3C(=O)N2C)O1
CNC(=O)C[C@@H]1CC[C@@H]2[C@@H](COc3ccc(NC(=O)Cc4cccs4)cc3C(=O)N2C)O1
CCC(=O)N1[C@H](CN(C)C(C)=O)[C@H](c2ccc(-c3cccnc3)cc2)[C@@H]1CO
CC(=O)Nc1ccc2c(c1)C(=O)N(C)[C@H]1CC[C@H](CC(=O)Nc3ccccc3Cl)O[C@@H]1CO2
NC(=O)c1csc(-c2ccncc2)n1
COc1ccc(NC(=O)N(C)C[C@@H]2Oc3cc(C#CCC(C)C)ccc3S(=O)(=O)N([C@@H](C)CO)C[C@@H]2C)cc1
CCNC(=O)C[C@H]1CC[C@H]2[C@@H](COc3ccc(NS(C)(=O)=O)cc3C(=O)N2C)O1
Cc1cc(C)n(C(=O)Cn2nc(C)c(Br)c2C)n1
CC(=O)N1[C@H](CN(C)S(=O)(=O)c2ccccc2)[C@H](c2ccccc2)[C@@H]1CO
Clc1ccc(CSc2nnc(-c3ccncc3)o2)c(Cl)c1
CCCNC(=O)N1C[C@@H]2[C@H](c3ccccc31)[C@@H](CO)N2Cc1cc(F)ccc1F
Cc1c(CC(=O)NCCCC(=O)O)c(=O)oc2cc3occ(-c4ccccc4)c3cc12
CN1C(=O)c2cc(NC(=O)c3ccccc3F)ccc2OC[C@H]2O[C@@H](CC(=O)NCc3ccc4c(c3)OCO4)CC[C@@H]21
CCCNC(=O)C[C@@H]1CC[C@@H]2[C@H](COc3ccc(NC(=O)c4cc(F)cc(F)c4)cc3C(=O)N2C)O1
CC(=O)Nc1ccc(-c2cc(-c3ccc(NC(C)=O)cc3)nc(-c3ccc(NC(C)=O)cc3)n2)cc1
CN(C(=O)C12CC3CC(CC(C3)C1)C2)C1CCS(=O)(=O)C1 (stereo not drawn)
CNC[C@H]1Oc2cc(C#CC3CCCCC3)ccc2S(=O)(=O)N([C@H](C)CO)C[C@@H]1C
CCC(=O)N1[C@H](CN(C(C)C)S(C)(=O)=O)[C@@H](c2ccccc2)[C@@H]1CO
Cc1ccc(C2CC(C(F)(F)F)n3nc(C(=O)NCc4ccco4)cc3N2)cc1 (stereo not drawn)
CCCNC(=O)C[C@@H]1CC[C@@H]2[C@H](COc3ccc(NC(=O)Nc4ccccc4F)cc3C(=O)N2C)O1
CC(=O)c1ccc(Nc2nc3ccc(C)cc3n3cnnc23)cc1
CCCC(=O)Nc1ccc2c(c1)C(=O)N(C)[C@@H]1CC[C@H](CC(=O)NCc3cccc(F)c3)O[C@H]1CO2
COCCN(C[C@H]1[C@@H](c2ccccc2)[C@H](CO)N1C(=O)C1CCC1)C(C)=O
CC(C)C(=O)Nc1ccc2c(c1)C(=O)N(C)[C@H]1CC[C@H](CC(=O)NCCc3ccccc3)O[C@H]1CO2
CC(C)NC(=O)N1C[C@@H]2[C@H](c3ccccc31)[C@@H](CO)N2C(=O)c1cccnc1
CCCCC(=O)NC(c1ccccc1OC)c1ccc2cccnc2c1O (stereo not drawn)
CCC(=O)N(C)C[C@@H]1[C@@H](c2ccccc2)[C@H](CO)N1Cc1cccnc1
Cc1ccc(-c2ccc3c(c2)O[C@H](CN(C)C(=O)CC2CC2)[C@H](C)CN([C@@H](C)CO)S3(=O)=O)cc1
CO[C@H]1CN(C)C(=O)c2cc(NC(=O)c3ccccc3F)ccc2OC[C@@H](C)N(C)C[C@@H]1C
CC(=O)Nc1ccc2c(c1)C(=O)N(C)[C@@H]1CC[C@H](CC(=O)NC3CCCCC3)O[C@H]1CO2
CCCC(=O)Nc1ccc2c(c1)C(=O)N(C)[C@@H]1CC[C@@H](CC(=O)NCC(F)(F)F)O[C@H]1CO2
Fc1ccccc1-c1nc(-c2ccncc2)no1
CCCNC(=O)C[C@H]1CC[C@@H]2[C@H](COc3ccc(NS(=O)(=O)c4ccccc4C)cc3C(=O)N2C)O1
C/C=C/c1ccc([C@H]2[C@@H](CO)N(C(=O)C3CC3)[C@H]2CN(C)C(=O)CC2CC2)cc1
CO[C@H]1CN(C)C(=O)c2cc(NC(C)=O)ccc2OC[C@@H](C)N(C(=O)c2ccccn2)C[C@H]1C
CNC(=O)C[C@@H]1CC[C@@H]2[C@@H](COc3ccc(NC(=O)c4ccccc4F)cc3C(=O)N2C)O1
OC[C@H]1[C@@H](c2ccccc2)[C@@H](CNCC2CCC2)N1CC1CC1
